This is one part of a sample in which the strongest signals are shown more often than they occur.
Tests used:
Experiment in all cases: glycan array binding signal (z-score within array); higher = stronger binding
Conditions in all cases: glycan notation: IUPAC condensed, linker removed
[1] = molecular target: Fuc(a1-2)Gal(b1-4)GlcNAc(b1-2)Man(a1-3)[Fuc(a1-2)Gal(b1-4)GlcNAc(b1-2)Man(a1-6)]Man(b1-4)GlcNAc(b1-4)GlcNAc
How it was run: (§1)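 The binding signal is a Z-score computed within each array and averaged over linkers. Arrays of the same protein sequence at different concentrations or buffers were also averaged together. Data originate from 3228 arrays in the Consortium for Functional Glycomics database, kept only where the protein sequence was available.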

[2] = molecular target: Fuc(a1-2)Gal6S(b1-4)Glc6S
How it was run: as §1

[3] = molecular target: Fuc(a1-2)Gal6S(b1-4)GlcNAc
How it was run: as §1

[4] = molecular target: Fuc(a1-2)[GalNAc(a1-3)]Gal(b1-4)Glc
How it was run: as §1

[5] = molecular target: Fuc(a1-3)[Gal(b1-4)]GlcNAc6S
How it was run: as §1

[6] = molecular target: Gal(a1-3)[Gal(a1-4)]Gal(b1-4)GlcNAc
How it was run: as §1

Gal(a1-4)GlcNAc = molecular target: Gal(a1-4)GlcNAc
How it was run: as §1

[7] = molecular target: Gal(b1-3)GalNAc(a1-3)[Fuc(a1-2)]Gal(b1-4)GlcNAc
How it was run: as §1

[8] = molecular target: Gal(b1-3)GlcNAc(b1-2)Man(a1-3)[Gal(b1-3)GlcNAc(b1-2)Man(a1-6)]Man(b1-4)GlcNAc(b1-4)GlcNAc
How it was run: as §1

Gal(b1-4)GlcNAc = molecular target: Gal(b1-4)GlcNAc
How it was run: as §1

Gal3S(b1-3)GlcNAc = molecular target: Gal3S(b1-3)GlcNAc
How it was run: as §1

Gal3S4S(b1-4)GlcNAc = molecular target: Gal3S4S(b1-4)GlcNAc
How it was run: as §1

GalNAc(b1-3)Gal = molecular target: GalNAc(b1-3)Gal
How it was run: as §1

[9] = molecular target: GlcNAc(a1-4)Gal(b1-4)GalNAc
How it was run: as §1

[10] = molecular target: GlcNAc(b1-4)[GlcNAc(b1-6)]GalNAc
How it was run: as §1

[11] = molecular target: GlcNAc(b1-6)Gal(b1-4)GlcNAc
How it was run: as §1

GlcNAc3Prop(b1-4)GlcNAc = molecular target: GlcNAc3Prop(b1-4)GlcNAc
How it was run: as §1

[12] = molecular target: GlcNAc6S(b1-3)Gal(b1-4)GlcNAc
How it was run: as §1

Kdn(a2-6)Gal(b1-4)GlcNAc = molecular target: Kdn(a2-6)Gal(b1-4)GlcNAc
How it was run: as §1

[13] = molecular target: Neu5Ac(a2-3)Gal(b1-3)[Fuc(a1-4)]GlcNAc
How it was run: as §1

[14] = molecular target: Neu5Ac(a2-3)Gal(b1-4)GlcNAc(b1-2)Man(a1-3)[Neu5Ac(a2-6)Gal(b1-4)GlcNAc(b1-2)Man(a1-6)]Man(b1-4)GlcNAc(b1-4)GlcNAc
How it was run: as §1

[15] = molecular target: Neu5Ac(a2-3)Gal(b1-4)GlcNAc(b1-3)GalNAc
How it was run: as §1

[16] = molecular target: Neu5Ac(a2-3)Gal(b1-4)[Fuc(a1-3)]GlcNAc(b1-6)[Neu5Ac(a2-3)Gal(b1-3)]GalNAc
How it was run: as §1

[17] = molecular target: Neu5Ac(a2-3)[GalNAc(b1-4)]Gal(b1-4)GlcNAc
How it was run: as §1

[18] = molecular target: Neu5Ac(a2-6)Gal(b1-4)GlcNAc(b1-2)Man(a1-3)[GlcNAc(b1-2)Man(a1-6)]Man(b1-4)GlcNAc(b1-4)GlcNAc
How it was run: as §1

[19] = molecular target: Neu5Ac(a2-6)Gal(b1-4)GlcNAc(b1-2)Man(a1-6)[Man(a1-3)]Man(b1-4)GlcNAc(b1-4)GlcNAc
How it was run: as §1

[20] = molecular target: Neu5Ac(a2-8)Neu5Ac(a2-8)Neu5Ac
How it was run: as §1

B1: 4F2hc (Homo sapiens), P08195 (protein)
chain: WWHTGALYRIGDLQAFQGHGAGNLAGLKGRLDYLSSLKVKGLVLGPIHKNQKDDVAQTDLLQIDPNFGSKEDFDSLLQSAKKKSIRVILDLTPNYRGENSWFSTQVDTVATKVKDALEFWLQAGVDGFQVRDIENLKDASSFLAEWQNITKGFSEDRLLIAGTNSSDLQQILSLLESNKDLLLTSSYLSDSGSTGEHTKSLVTQYLNATGNRWCSWSLSQARLLTSFLPAQLLRLYQLMLFTLPGTPVFSYGDEIGLDAAALPGQPMEAPVMLWDESSFPDIPGAVSANMTVKGQSEDPGSLLSLFRRLSDQRSKERSLLHGDFHAFSAGPGLFSYIRHWDQNERFLVVLNFGDVGLSAGLQASDLPASASLPAKADLLLSTQPGREEGSPLELERLKLEPHEGLLLRFPYAA
[1]
  glycan array binding signal (z-score): -0.399
[2]
  glycan array binding signal (z-score): -0.953
[3]
  glycan array binding signal (z-score): -1.01
[4]
  glycan array binding signal (z-score): 6.38
[5]
  glycan array binding signal (z-score): 2.68
[6]
  glycan array binding signal (z-score): -0.32
Gal(a1-4)GlcNAc
  glycan array binding signal (z-score): -0.668
[7]
  glycan array binding signal (z-score): -0.507
[8]
  glycan array binding signal (z-score): 3.66
Gal(b1-4)GlcNAc
  glycan array binding signal (z-score): -0.318
Gal3S(b1-3)GlcNAc
  glycan array binding signal (z-score): 0.65
Gal3S4S(b1-4)GlcNAc
  glycan array binding signal (z-score): 3.95
GalNAc(b1-3)Gal
  glycan array binding signal (z-score): -0.631
[9]
  glycan array binding signal (z-score): -1.21
[10]
  glycan array binding signal (z-score): 0.848
[11]
  glycan array binding signal (z-score): 0.103
GlcNAc3Prop(b1-4)GlcNAc
  glycan array binding signal (z-score): 0.691
[12]
  glycan array binding signal (z-score): -1.04
Kdn(a2-6)Gal(b1-4)GlcNAc
  glycan array binding signal (z-score): 0.863
[13]
  glycan array binding signal (z-score): 1.08
[14]
  glycan array binding signal (z-score): -0.878
[15]
  glycan array binding signal (z-score): -0.993
[16]
  glycan array binding signal (z-score): 3.35
[17]
  glycan array binding signal (z-score): -0.5
[18]
  glycan array binding signal (z-score): -0.141
[19]
  glycan array binding signal (z-score): 5.26
[20]
  glycan array binding signal (z-score): -0.566
